Source: PubChem BioAssay (NCATS)
Results filed as inconclusive are left out. Calls of active or inactive are those of the source. Calls follow the shape of the full dose curve.

What follows are compounds tested against Atrial natriuretic peptide receptor 1 (Homo sapiens) (UniProt P16066) (assay: Natriuretic polypeptide receptor (hNpr1) antagonism - Pilot CMLD screen (AID 1347052)). Details: HEK293 hNpr1 GloSensor cGMP luminescence, ANP-stimulated; series mostly up to 9.22 µM.
Description: In order to identify small molecular compounds that inhibit the hNpr1 receptor we developed a high-throughput assay to measure inhibition of the guanylate cyclase activity of the receptor. cGMP production was measured using a circular permutated Firefly luciferase (FLuc) enzyme functionally linked to the cGMP binding domain of human phosphodiesterase 5 (GloSensor technology pGS-40F, (Fan, F. et al. 2008). The cGMP-sensor was expressed in human embryonic kidney 293 (HEK-293) cells and FLuc activity was measured after stimulation with hNrp agonist peptide. hNrp agonists activates the receptor's associated guanylyl cyclase (GC) domain producing cGMP which then binds to the GloSensor resulting in FLuc activation, the enzymatic activity of which can be measured as bioluminescence with addition of luciferin substrate.
This assay was initially piloted by testing with a small library of specialty compounds.
PROTOCOL TABLES (as described by Inglese J, Shamu CE and Guy RK. 2007)
SEQUENCE No. (e.g., 1, 2, 3, etc.); […] (e.g., Cells, Incubation, Reagent, etc.); VALUE and DESCRIPTION.
1. Cells. Seed 1500 HEK293 cGMP-sensor cells expressing hNpr1 per well in 4uL into Greiner 1536-well white/solid bottom high base, tissue culture-treated plates.
2. Incubation. Incubate plated cells at 37C in 5% CO2, 95% RH overnight.
3. Reagent. Add 1uL per well GloSensor reagent from Promega (2% final concentration) or CO2 independent media vehicle control to respective columns of Greiner 1536-well plates.
4. Incubation. Incubate plated cells at room temperature for 2 h, protect from light.
5. Compounds. Library compounds and A-71915 control added at 23 nL per well, transferred by Pin Tool.
6. Incubation. Incubate plated cells for 30 min. at room temperature, protect from light.
7. Detector. GloSensor baseline pre-read luminescence measured using CCD-based camera (Viewlux).
8. Compound. Add 1uL of hNppA peptide to 0.1 nM final concentration to stimulate hNpr1 or CO2 independent media as vehicle control.
9. Incubation. Incubate treated cells at room temperature for 20 min., protect from light.
10. Detector. GloSensor post-hNppA luminescence measured using CCD-based camera (Viewlux).
NOTES (numbers refer to Sequence numbers above)
1. HEK293 cells expressing hNpr1 and GIP/pGS-40F grown to 85-95% confluence (48-72 h) in T175 culture flasks (CO2 independent media supplemented with 10% FBS, 1% Pen/Strep antibiotics and 1 ug/mL puromycin). Trypsinize and harvest cells from T175 culture flasks and filter through 40 um cell strainer. Cells counted with Invitrogen Countess (30,000,000 - 50,000,000 cells/flask). Cells diluted to a final concentration of 375 cells/uL in CO2 independent media and a Millipore multidrop used to dispense 1500 cells per well (4uL/well) into 13 1536-well Greiner White/Solid bottom, high base tissue-culture treated (TC) plates and one Aurora 1536-well Black/Clear bottom, low base, TC plate (for visual inspection of cell health throughout the duration of the assay).
2. Cells incubated overnight at ambient temperature, 24 h. at 37C in 95% RH incubator protected from light, covered with metal lid with gas-exchange holes.
3. Prepare GloSensor Reagent (Promega): Reconstitute GloSensor luciferase substrate by adding 8.2mL Hepes buffer to 250mg substrate, mix well, protect from light and stored at -80C. Prepare a fresh 12% GloSensor solution in CO2 independent supplemented plating media (see above). Mix well and store at ambient temperature, protected from light. 1uL 12% GloSensor Luciferase Reagent added (2% final concentration) to respective columns of 13 x 1536-well Greiner plate with BioRaptr, 1uL CO2 independent plating media added to respective columns as vehicle control with BioRaptr.
4. Cells incubated for 2 h. at ambient temperature, protected from light with metal lid with gas-exchange holes.
5. A-71915 stock solution prepared (10 mM in DMSO). […]

Chain of Atrial natriuretic peptide receptor 1 (Homo sapiens) (P16066 whole entry, looked up, the tested form may be a part): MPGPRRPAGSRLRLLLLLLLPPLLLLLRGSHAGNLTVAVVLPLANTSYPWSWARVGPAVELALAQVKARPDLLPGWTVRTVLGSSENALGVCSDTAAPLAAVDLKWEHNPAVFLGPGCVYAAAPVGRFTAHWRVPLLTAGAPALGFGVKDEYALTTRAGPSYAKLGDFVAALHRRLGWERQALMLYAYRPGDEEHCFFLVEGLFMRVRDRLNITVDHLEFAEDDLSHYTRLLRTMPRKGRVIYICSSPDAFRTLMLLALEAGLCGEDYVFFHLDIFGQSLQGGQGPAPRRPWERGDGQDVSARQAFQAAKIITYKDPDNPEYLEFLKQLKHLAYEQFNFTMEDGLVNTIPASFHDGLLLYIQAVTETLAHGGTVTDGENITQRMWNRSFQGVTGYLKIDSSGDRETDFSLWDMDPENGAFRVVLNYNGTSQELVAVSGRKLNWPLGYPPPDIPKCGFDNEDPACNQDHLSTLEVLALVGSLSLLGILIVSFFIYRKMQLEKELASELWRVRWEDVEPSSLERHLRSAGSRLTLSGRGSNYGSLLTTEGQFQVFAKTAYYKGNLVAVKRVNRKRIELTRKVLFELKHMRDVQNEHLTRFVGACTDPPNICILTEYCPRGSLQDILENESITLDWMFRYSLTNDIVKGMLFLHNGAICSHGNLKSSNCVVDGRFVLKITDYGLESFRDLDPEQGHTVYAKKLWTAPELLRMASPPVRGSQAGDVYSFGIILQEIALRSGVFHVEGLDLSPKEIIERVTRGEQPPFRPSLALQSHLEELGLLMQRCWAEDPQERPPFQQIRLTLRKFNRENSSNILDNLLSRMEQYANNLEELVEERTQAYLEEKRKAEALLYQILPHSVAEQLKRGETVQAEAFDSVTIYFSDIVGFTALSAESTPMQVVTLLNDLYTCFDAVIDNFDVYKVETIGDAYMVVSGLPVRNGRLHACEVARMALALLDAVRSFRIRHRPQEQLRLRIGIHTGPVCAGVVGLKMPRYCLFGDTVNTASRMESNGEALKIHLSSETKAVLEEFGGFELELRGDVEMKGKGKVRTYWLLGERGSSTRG

Potency, inactive:
CCCCCCCC1=CC2=CC(=O)C(C)(OC(C)=O)C(=O)C2=CN1CCc1ccccc1 (stereo not given)
C[C@H]1Cc2c(-c3ccccc3)nc3c(c2CO1)CN(C(=O)c1cccnc1)CC3
CC(=O)OC[C@H]1O[C@H](CC=NO[C@H](C)c2cn([C@H](CO)Cc3ccccc3)nn2)C=C[C@@H]1OC(C)=O
C=CC1=C2C=C(C3CC3)N(C3CCCC3)C=C2C(=O)C(C)(OC(=O)c2ccco2)C1=O (stereo not given)
COC(=O)CCC(=O)OC1(C)C(=O)C=C2C=C(C3CC3)N(CCCOC(C)C)C=C2C1=O (stereo not given)
COC(=O)C1=C(C(=O)OC)[C@@H]2N(C)c3ccc(OC)cc3[C@@]23C[C@@H](C(=O)OC)N(C(=O)NCCBr)C3=N1
CCN1C(=NCCCCO)N[C@@H](CCc2ccccc2)[C@H](C(=O)OC)[C@H]1C
CC1=CC[C@@H](C)O[C@@]2(C1)C(=O)N(Cc1ccc(F)cc1)c1ccccc12
COC(=O)C1=C(C)N(Cc2ccccc2)C(=NCc2cc(OC)c(OC)c(OC)c2)NC1CCc1ccccc1 (stereo not given)
FC(F)(F)c1ccc(-c2nc(-c3ccccc3)oc2Nc2ccc3ccccc3c2)cc1
COc1ccc2c(c1)CO[C@H]([C@H](O)COC(C)=O)[C@H]2C=Cc1ccccc1
C[C@@H]1CC[C@H]2C(=O)N(Cc3cccc([N+](=O)[O-])c3)C[C@H](O)CN2[C@@H]1c1cccc(Br)c1
CC(C)CON=C1C[C@@H](O)[C@@H](O)[C@@H]2[C@H]3C(=O)N(c4ccc(F)cc4F)C(=O)[C@@H]3CC[C@@H]12
COC(=O)N[C@@H](c1ccco1)[C@]1(C(C)=O)CCCC1=O
CCCNC(=O)N1C2=NC(C(=O)OC)=C(C(=O)OC)[C@@H]3N(C)c4ccc(OC)cc4[C@]23C[C@H]1C(=O)OC
COC(=O)C1=C(C)N(Cc2ccccc2)C(=NCC2CC2)NC1c1ccccc1 (stereo not given)
COC(=O)C1=C(C)N(Cc2ccccc2)C(=NCCc2cccnc2)NC1c1ccccc1 (stereo not given)
CCN1C(=NCc2ccc(OC)cc2)N[C@@H](CCc2ccccc2)[C@H](C(=O)NCc2ccc(OC)cc2)[C@H]1C
C=CCNC(=O)N1CCc2nc(-c3ccc(OC)cc3C)c3c(c2C1)CO[C@@H](c1ccccc1)C3
O=C1C2=C(C(=O)c3ccccc31)[C@H]1O[C@](c3ccsc3)(Cc3c1ccc1ccccc31)O2
C[C@H]1C[C@@H](C)O[C@@]2(C1)C(=O)N(CC1CC1)c1ccccc12
COc1ccc(O[C@H]2C=C[C@@H](c3ccccc3)O[C@H]2COC(=O)NCc2cccc3ccccc23)cc1
CC1=CC[C@@H](COc2ccccc2)O[C@@]2(C1)C(=O)N(Cc1ccccc1C(F)(F)F)c1ccccc12
O=C1CCCC2=C1[C@H]1O[C@](CCCCN3C(=O)c4ccccc4C3=O)(Cc3ccccc31)O2
O=C1CCC=C1C(O)c1ccccc1 (stereo not given)
COC[C@H]1O[C@]2(c3ccccc3)CO[C@@H]1[C@@H](C=Cc1ccccc1)C2
COc1ccc(O[C@H]2C=C[C@@H](c3ccccc3)O[C@H]2CON=C2c3cc(OC)ccc3O[C@H](c3cccc(OC)c3)[C@H]2O)cc1
CC(Nc1oc(-c2ccccc2)nc1C(C)(C)C)c1ccccc1 (stereo not given)
COC(=O)N1C(C=Cc2ccc3c(c2)OCO3)=Cc2ccccc2C1CC(C)=O (stereo not given)
FC(F)(F)c1cc(NC(=S)Nc2ccc3ccccc3c2)cc(C(F)(F)F)c1
C[C@H]1Cc2c(COc3ccccc3)nc3c(c2CO1)CN(C(=O)C1CCCCC1)CC3
C[C@H]1Cc2c(-c3ccccc3)nc3c(c2CO1)CN(C(=O)Cc1cccs1)CC3
CCOC(=O)NN=C1C[C@@H](O)[C@@H](O)[C@@H]2[C@H]3C(=O)N(Cc4ccc5c(c4)OCO5)C(=O)[C@@H]3CC[C@@H]12
O=C(OCC(F)(F)F)[C@H](O)[C@@H](O)C(=O)OCC(F)(F)F
C#CCNC(=O)[C@H]1C=C(OC)C(=O)C[C@H](c2ccccc2)[C@H]1C
COC(=O)C1=NOC2(C=C(Br)C(OC)=C(Br)C2=O)C1 (stereo not given)
COCC1=Cc2cc3c(cc2C(C(C(=O)OC)C(=O)OC)N1C(=O)OC)OCO3 (stereo not given)
COC(=O)C1=C(C)N(Cc2ccccc2)C(=NCC(C)C)NC1c1cccc(C(F)(F)F)c1 (stereo not given)
CC(C)C(=O)N[C@H]1CCCN1C(=O)C=Cc1ccccc1
CCN(CCNC(=O)[C@H]1C=C(OC)C(=O)C[C@H](c2ccccc2)[C@@H]1C)C(C)=O
